Pf apPOL block: Pf-apPOL inhibitors, biochemical, fluorescence; Plasmodium falciparum apicoplast DNA polymerase (apPOL); Recombinant Pf-apPOL, molecular beacon fluorescence, 1.5 h; inhibition, % at 10 µM; actives 0.25% (n = 210,000); AID 1794808, 2022
mHTT-CaM PPI inh: mutant huntingtin-calmodulin interaction inhibitors – biochemical, AlphaScreen, primary screen | P42858 | AlphaScreen His-mHTT/GST-CaM binding, luminescence | inhibition, % at 15 µM | actives 3.6% (n = 190,000);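 note: 0% = both proteins with DMSO and 100% = one protein alone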
An asterisk follows results filed as active; . = no result shown. In the library only some 3.5% were active in any assay of this set; here they are far more common. Cut-off read from the data, not from the text of the source: active = inhibition above about 50%; inactive = the rest.

SMILES	Pf apPOL block	mHTT-CaM PPI inh
CCC(=O)N1CCc2c(c(COCc3ccc(Cl)cc3)nn2C)C1	-14	52*
Cc1cc(C)cc(NC(=O)Cn2cccc2-c2nnc(C3CC3)o2)c1	1	0
CCn1cc2c(c1-c1ccc(OC)cc1)c(=O)n(C)c(=O)n2C	54*	3
COc1ccc(NC(=O)CN2C(=O)C(c3ccccc3)=NC23CCC(C)CC3)cc1Cl (stereo unspecified)	-7	15
CCOc1ccc(Nc2nc(-c3ccccc3)cs2)cc1	-2	9
Cc1ccc(Nc2nc(-c3ccccn3)cs2)cc1	-4	93*
Clc1ccc(C2=NN(c3ccccc3)C(c3csc(-c4ccccc4)n3)C2)cc1 (stereo unspecified)	2	.
CC1(C)CC(=O)C2=C(C1)N=C1c3ccccc3C(=O)C1C2c1ccc(F)cc1 (stereo unspecified)	-2	62*
COc1cc(C)c(C)cc1S(=O)(=O)NCC(c1cccs1)N1CCOCC1 (stereo unspecified)	-8	4
O=C1CCCC2=C1C(c1ccc3c(c1)OCO3)n1nc(-c3cccc(Cl)c3)nc1N2 (stereo unspecified)	-2	19
O=C(c1ccc(-n2cnnn2)cc1)N1CCCc2ccccc21	-2	-1
Cc1ccc(-c2ccc(/C=C/C(=O)c3ccco3)o2)cc1	-14	31
COCCn1cc2c3c(cccc31)CN(C(=O)COc1cccc(C)c1)CC2	-4	35
Cc1ccc(Cl)cc1NC(=O)CN(C)S(=O)(=O)c1ccc(Br)s1	-2	-7
O=C1/C(=C/c2ccc([N+](=O)[O-])cc2)C=C(c2ccccc2)N1c1ccc(O)cc1	2	59*
O=[N+]([O-])c1cc2c(cc1C1N(Cc3ccccc3)CCN1Cc1ccccc1)OCO2	3	60*
COc1nc(-n2nc(C)cc2C)nc(-n2nc(C)cc2C)n1	64*	-8
N#CC1=C(N)C(C#N)(C#N)C2=CCCC2C12CCCCC2 (stereo unspecified)	.	0
COc1ccccc1OC(C)C(=O)N1CCN(c2nc(CN3CCOCC3)cs2)CC1 (stereo unspecified)	-5	10
COc1ccccc1Nc1ncc2c(n1)CCN(Cc1ccc(F)cc1)C2	36	-8
O=[N+]([O-])CC(c1ccc2c(c1)OCO2)c1c[nH]c2ccccc12 (stereo unspecified)	-6	20
O=C1CC(c2cccs2)CC2=C1C(c1ccc(F)cc1)Nc1ccccc1N2 (stereo unspecified)	-19	18
C=CCn1c(-c2ccc(N(C)C)cc2)nc2ccccc21	0	36
C=CCn1c(=N)c(S(=O)(=O)c2ccc(C)cc2)cc2c(=O)n3ccccc3nc21	-9	1
O=c1c2c([nH]c3ccccc13)CCCC2	4	.
SMILES	Pf apPOL block	mHTT-CaM PPI inh
CCCCOc1ccccc1/C=C1\C(=O)Nc2ccc(Br)cc21	3	62*
c1ccc(Cn2c(-c3ccccc3)csc2=Nc2ccccc2)cc1	.	-2
COc1ccc(Nc2ncc3c(n2)CCN(Cc2ccc4c(c2)OCCO4)C3)cc1	-6	61*
Cc1ccc(-c2ccc(/C=C3\C(=O)NN(c4ccc(F)cc4)C3=O)o2)c([N+](=O)[O-])c1C	6	40
COc1ccc(NC(=O)C(NC(=O)c2cnccn2)c2ccccc2)cc1 (stereo unspecified)	-5	1
Cc1cccc(N2CCN(C(=O)C3CCCN(c4cc(=O)n(C)c(=O)n4C)C3)CC2)c1C (stereo unspecified)	-3	51*
CCN1CCCn2nc(C3CCN(C(=O)Cc4ccc(F)cc4)CC3)cc2C1=O	-10	3
CCN(CC)c1ccc(N=Nc2c(O)ccc3ccccc23)cc1	-12	.
CCOc1ccc2c(=O)c(-c3ccc(OC)cc3)coc2c1	-9	-3
COc1ccc(CCN2CC(C(=O)N3CCN(C)CC3)CC2=O)cc1OC (stereo unspecified)	3	-1
CN1CCN(c2nc(-c3ccccc3)ncc2C(=O)N2CCCCC2)CC1	-2	6
CCCCCCN1C[C@H](n2cc(C3CC3)nn2)[C@@H](O)C[C@@H]1c1ccc(Cl)cc1	-1	100*
O=[N+]([O-])C(=C1SCCS1)C(=C(Cl)Cl)N1CCOCC1	-6	19
Cc1cc(C)c(C(=O)N2CCC(CC(=O)NC3CCCCCC3)CC2)[nH]1	0	4
CSc1ccc(C(=O)O)s1	88*	2
CN(C)C=CC=C1CCCC1=O	89*	.
Oc1c(C(Nc2ccccn2)c2ccc(F)cc2)ccc2cccnc12 (stereo unspecified)	-8	98*
O=C1C(Br)=C(Br)C(=O)c2ccccc21	15	100*
O=C1c2ccc(Oc3cccc([N+](=O)[O-])c3)cc2C(=O)N1CC1CCCO1 (stereo unspecified)	-11	5
COc1ccccc1Nc1ncc2c(n1)CCN(Cc1ccccc1C)C2	-4	-5
Oc1[nH]c2ccc(Br)cc2c1OCc1ccncc1	.	-3
CCN(CC)CCC(c1cc(OC)c(OC)c(OC)c1)c1c(OC)cc(OC)c2c1OC(=O)CC2c1ccc(N(C)C)cc1 (stereo unspecified)	-6	69*
Cn1nc(C(=O)NCc2ccc(Cl)cc2)c2c1CCN(C(=O)c1ccccc1F)C2	14	43
Cc1cc(C(=O)Nc2cccc(I)c2)ccc1[N+](=O)[O-]	0	0
N#CCCN(Cc1cccs1)S(=O)(=O)c1cccc2nsnc12	-4	.
SMILES	Pf apPOL block	mHTT-CaM PPI inh
CC(C)NC(=O)N1CCCC(c2cccc(C(=O)NCCC3=CCCCC3)c2)C1 (stereo unspecified)	-3	3
CC12CC3CC(C)(C1)CC(CC(=O)N1CCN(S(C)(=O)=O)CC1)(C3)C2	.	3
Cc1nnc(C)c2c(C)n(C(C)c3ccccc3)c(C)c12 (stereo unspecified)	7	74*
Cc1cc(C)n(CC(=O)NCc2n[nH]c(=O)c3ccccc23)n1	2	3
O[C@H]1CN(CC2CCCCC2)[C@@H](c2ccc(Cl)cc2)C[C@@H]1n1cc(C2CC2)nn1	-4	54*
O=C(CNC(=O)c1ccccc1)OCc1cc(-c2ccc(F)cc2F)on1	-1	-11
CC(=O)N1CCc2cc(Br)cc(S(=O)(=O)NCCc3ccc(C)cc3)c21	-10	38
COc1cc(O)c(C(CCN2CCCC(C)C2)c2ccc(N(C)C)cc2)c(OC)c1 (stereo unspecified)	7	55*
FC(F)(F)COc1nc(Cl)nc(Nc2ccccc2)n1	-4	86*
O=C1CCCC2=C1C(c1cccc([N+](=O)[O-])c1)NC(=S)N2 (stereo unspecified)	25	17
Cc1cc(NC(=O)CSc2nnc(C3COc4ccccc4O3)o2)no1 (stereo unspecified)	5	72*
CCCc1c(C)nc2c(C(=O)NCc3ccccc3)c[nH]n2c1=O	-9	21
COc1ccc(NC(=O)C2CCc3sc(C(=O)N4CCCCC4)cc3C2)c(OC)c1 (stereo unspecified)	3	57*
CCOc1ccc(N(CC(=O)Nc2ccccc2OCC)S(C)(=O)=O)cc1	-2	15
O=[N+]([O-])c1ccc(O)c(N=Cc2sc3ccccc3c2O)c1	-5	43
O=C(Nc1ccc(F)c(Cl)c1)C1CCN(S(=O)(=O)c2ccc(F)cc2)CC1	-10	-5
Oc1ccc(-c2[nH]ncc2-c2ccccc2)c(O)c1O	-3	96*
O=C(c1cccc(F)c1)N(CCCn1ccnc1)c1nc2c(F)cccc2s1	-7	26
COC(=O)c1ccc(C(=O)NCC2(c3cccs3)CCCC2)cc1	-3	-22
COc1ccccc1C(=O)Nc1c2c(nn1-c1ccc(F)cc1)CS(=O)C2 (stereo unspecified)	-2	-2

From PubChem
